One assay deals with Albumin (Bos taurus) (UniProt P02769). The assay is described as follows: bovine serum albumin binders on microarray, profiling panel, artefact control for SMM control protein annotation, biochemical, small-molecule microarray, Alexa647 label, 635/667 nm fluorescence (AID 1118).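 Note: score merges 667 nm emission intensity and signal-to-noise per printed compound spot.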 The following applies: BSA-A647 binding, fluorescence 635 nm, higher = more signal.
Assay [1] in a line: small-molecule microarray binders of probe aXIP, primary screen, biochemical, NeuroSMM set, 635/667 nm fluorescence (AID 1119).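 Note: probe is the protein aXip251-270 applied at 1 µg/mL to compound-printed slides; binding of probe to printed compounds measured as 667 nm fluorescence plus signal to noise.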 The following applies: higher = more signal, called active from +8 up or from −8 down.
Assay [2] in a line: small-molecule binders of probe aNOTCH3, primary screen, biochemical, small-molecule microarray, 635/667 nm fluorescence (AID 1120).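 Note: probe is a biotin-tagged antibody raised against NOTCH3 rather than NOTCH3 protein; score merges spot fluorescence near 667 nm with spot signal to noise.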 The note with it: higher = more signal.
The nature of assay [3]: small-molecule binders of probe aNOTCH2, primary screen, biochemical, small-molecule microarray, 635/667 nm fluorescence (AID 1121).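 Note: score merges feature fluorescence read at 667 nm with its signal to noise.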 The note with it: higher = more signal.
Assay [4] concerns the target Carbonic anhydrase 2 (Homo sapiens) (UniProt P00918). The assay is described as follows: CAII small-molecule binders, profiling panel, biochemical, small-molecule microarray, Alexa647-labelled CAII (AID 1122). The following applies: CAII-A647 binding fluorescence, higher = more signal.
The nature of assay [5]: COS7 lysate on small-molecule microarray, probe aHis, 635 nm (AID 1123).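 Note: z-score combines 667nm fluorescence intensity with signal-to-noise per printed compound spot.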 The note with it: COS7 cell lysate, fluorescence, higher = more signal.
Assay [6] in a line: compound binding in COS7 lysate, probe aLAP1, primary screen, cell lysate, small-molecule microarray (AID 1124).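 Note: lysate comes from COS7 cells expressing LAP1 and is applied at 0.3 µg/mL; score merges spot fluorescence near 667 nm with signal-to-noise over triplicate slides.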 The note with it: probe aLAP1, fluorescence, higher = more signal.
In the next assay the test system is Sam68 (KHDRBS1). The assay is described as follows: Sam68 small-molecule binders, primary screen, biochemical, small-molecule microarray, 635 nm fluorescence (AID 1125).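 Note: score merges 667 nm channel intensity with signal to noise over triplicate slides.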 The note with it: small-molecule microarray binding, higher = more signal.
The subject of assay [7] is Chordin-like protein 2 (CHRDL2). The assay is described as follows: CHRDL2 small-molecule binders, primary screen, biochemical, small-molecule microarray, 635 nm fluorescence (AID 1126).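 Note: printed compound slides probed with Chrdl2 protein at 4 µg/mL for 1 h at 4 C; score merges 667 nm emission intensity with signal to noise over three replicate slides.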 The following applies: small-molecule microarray binding, fluorescence 635 nm; higher = more signal.
The target in assay [8] is Concanavalin-A (Canavalia ensiformis) (UniProt P02866). The assay is described as follows: ConA small-molecule binders, primary screen, artefact control for SMM control protein annotation, biochemical, small-molecule microarray, Alexa647 label, 635 nm (AID 1127).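 Note: z combines 667 nm emission intensity with signal-to-noise across three replicate slides.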 The note with it: ConA-A647 binding fluorescence, higher = more signal.

Calls of active or inactive are those of the source.

Sequence of Albumin (Bos taurus) (P02769 whole entry, looked up): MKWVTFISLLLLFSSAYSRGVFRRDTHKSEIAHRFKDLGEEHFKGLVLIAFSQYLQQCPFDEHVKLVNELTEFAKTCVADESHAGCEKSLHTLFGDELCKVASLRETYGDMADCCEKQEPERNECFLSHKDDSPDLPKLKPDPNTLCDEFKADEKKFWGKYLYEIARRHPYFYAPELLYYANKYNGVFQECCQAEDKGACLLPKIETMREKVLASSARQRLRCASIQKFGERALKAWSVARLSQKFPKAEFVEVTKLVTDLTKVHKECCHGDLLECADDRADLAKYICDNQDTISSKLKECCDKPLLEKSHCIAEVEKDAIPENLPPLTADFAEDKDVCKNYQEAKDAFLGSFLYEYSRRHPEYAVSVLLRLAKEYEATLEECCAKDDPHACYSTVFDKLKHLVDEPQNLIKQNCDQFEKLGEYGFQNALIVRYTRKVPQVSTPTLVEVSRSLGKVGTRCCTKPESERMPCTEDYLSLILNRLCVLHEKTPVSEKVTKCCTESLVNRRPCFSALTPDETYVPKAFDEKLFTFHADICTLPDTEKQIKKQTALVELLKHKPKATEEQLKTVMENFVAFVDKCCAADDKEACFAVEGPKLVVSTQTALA
Sequence of Concanavalin-A (Canavalia ensiformis) (P02866 whole entry, looked up): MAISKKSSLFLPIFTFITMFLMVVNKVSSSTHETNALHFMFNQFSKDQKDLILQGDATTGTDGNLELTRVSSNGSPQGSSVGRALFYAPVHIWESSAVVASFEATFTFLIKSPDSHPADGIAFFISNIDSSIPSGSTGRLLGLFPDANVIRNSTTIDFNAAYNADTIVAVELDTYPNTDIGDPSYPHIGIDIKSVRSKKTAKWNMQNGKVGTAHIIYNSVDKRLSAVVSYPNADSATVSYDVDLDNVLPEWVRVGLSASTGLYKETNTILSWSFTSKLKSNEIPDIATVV

For `CCCNC(=O)[C@@]1(c2ccc([N+](=O)[O-])cc2)CC(=O)N(CC23CC4CC(CC(C4)C2)C3)[C@@H]1c1ccc(CO)cc1I`, the composite z-score with Albumin (Bos taurus) was 0.41; in assay [2] it was 0.216; in [3], 0.126; in [4], 0.118; in [5], 1.33; in [6], 0.137. The figures for the composite z-score (in the assay on Sam68 (KHDRBS1); in assay [7]; in assay [8]) were 0.974, -0.366 and 0.519, respectively. Moreover, in assay [1], the composite Z-score was 0.609 (inactive).
With `C=C[C@H](C)[C@H](O)c1ccc(OCCO)cc1`, the composite z-score is -0.529 with Albumin (Bos taurus); -0.502 in assay [2]; -0.185 in assay [3]; 0.264 in [4]; -1.09 in [5]; -0.177 in [6]. Also, the figures for the composite z-score (with Sam68 (KHDRBS1); in assay [7]; in assay [8]) were -1.74, -2.23 and -0.802, respectively. The composite Z-score in assay [1] is -0.254 (inactive).
For the molecule `Cc1ccc(N2C(=O)c3ccccc3[C@@H](C(=O)NC(C)C)[C@@H]2c2ccc(CO)cc2)nc1`, the composite z-score was -0.106 in the assay with Albumin (Bos taurus); -0.272 in assay [2]; -0.152 in assay [3]; 0.743 in assay [4]; 0.971 in assay [5]; 0.618 in [6]. Also, the composite z-score was -0.721 in the assay on Sam68 (KHDRBS1), -0.0432 in assay [7] and -0.0441 in assay [8]. In addition, in [1], the composite Z-score was -0.0969 (inactive).
As for `O=c1cccc(-c2ccc3ccccc3c2)o1`, the composite z-score with Albumin (Bos taurus) was -1.67; in assay [2] it was -0.0766; in assay [3] it was -0.115; in [4], -0.263; in assay [5], -0.332; in assay [6], -0.341. Moreover, the composite z-score in the assay with Sam68 (KHDRBS1) was -0.591; in assay [7], 0.387; in assay [8], -0.544. Also, the composite Z-score in assay [1] is 0.19 (inactive).
For `[N-]=[N+]=NCc1ccccc1C[C@]1(C(=O)NCc2ccccc2)COC(c2ccc(OCCCO)cc2)=N1`, the composite z-score was 0.632 with Albumin (Bos taurus); 0.112 in assay [2]; -0.0814 in assay [3]; 0.644 in assay [4]; 1.89 in assay [5]; 0.784 in assay [6]. In addition, the composite z-score in the assay with Sam68 (KHDRBS1) is 1.3; in assay [7], -0.694; in assay [8], 0.612. The composite Z-score in [1] was 0.452 (inactive).
Turning to `COc1ccc([Si](C)(C)[C@H]2[C@H](CC(=O)N3Cc4ccccc4C[C@H]3CO)O[C@@]3(C(=O)N(Cc4cccc(I)c4)c4ccccc43)[C@@H]2C)cc1`, the composite z-score in the assay with Albumin (Bos taurus) was -0.481; in [2], -0.0947; in assay [3], -0.125; in assay [4] it was 0.784; in assay [5] it was -0.0845; in assay [6] it was -0.361. Besides, the values for the composite z-score (with Sam68 (KHDRBS1); in assay [7]; in [8]) were 0.418, 1.54 and 0.891, respectively. In addition, the composite Z-score in assay [1] is 0.58 (inactive).
With `CCCC[C@H]1OB(O)C[C@H]2C1=C(COc1ccccc1)C[C@H]1C(=O)N(Cc3ccccc3)C(=O)[C@H]12`, the composite z-score was 0.117 in the assay with Albumin (Bos taurus); 0.0203 in [2]; -0.108 in assay [3]; 0.602 in assay [4]; 0.383 in assay [5]; 0.154 in [6]. The composite z-score with Sam68 (KHDRBS1) came out at 0.868; in assay [7] it was 0.0092; in assay [8], 1.12. The composite Z-score in assay [1] was 0.142 (inactive).
For `COC(=O)c1c(CC[C@@H](CO)NC(=O)Nc2ncn[nH]2)oc(C(=O)Cc2ccccc2)c1C(=O)OC`, the composite z-score with Albumin (Bos taurus) was -0.145; in assay [2], 0.158; in assay [3], -0.12; in assay [4], 0.768; in [5] it was 3.22; in assay [6], 0.705. In addition, the results for the composite z-score (with Sam68 (KHDRBS1); in assay [7]; in assay [8]) were 0.885, 1.08 and 1.16, respectively. The composite Z-score in assay [1] is 1 (inactive).
As for `CCOC(=O)C[C@H]1[C@H](OC(=O)c2cc3ccccc3oc2=O)[C@@H](NC(=O)c2ccc3ccccc3c2)c2cc(OCCCO)ccc2N1C(=O)c1ccccc1`, the composite z-score with Albumin (Bos taurus) is 0.342; in assay [2], 0.0745; in [3] it was -0.123; in [4] it was 0.571; in assay [5] it was 0.224; in [6], 0.334. In addition, the composite z-score in the assay with Sam68 (KHDRBS1) was found to be 1.29; in assay [7], 0.234; in [8], 0.275. In addition, the composite Z-score in assay [1] is 0.465 (inactive).
Turning to `C#C[C@H](O[Si](C#CCCCCCC)(C(C)C)C(C)C)c1ccccc1`, the composite z-score was -0.22 in the assay with Albumin (Bos taurus); -0.22 in assay [2]; -0.155 in [3]; 0.342 in assay [4]; 0.43 in [5]; -0.281 in assay [6]. Besides, the composite z-score in the assay with Sam68 (KHDRBS1) is 0.524; in [7], -0.0786; in assay [8], -0.0042. Besides, the composite Z-score in [1] was 0.364 (inactive).
As for `O=C1C2C=CC(C(O)C3CC=CCC3)N(n3cnnc3)C2C(=O)N1Cc1ccccc1` (stereo not given), the composite z-score is -0.952 with Albumin (Bos taurus); -0.213 in assay [2]; -0.202 in assay [3]; 0.903 in assay [4]; 0.233 in assay [5]; 1.34 in assay [6]. The results for the composite z-score (with Sam68 (KHDRBS1); in assay [7]; in assay [8]) were 0.185, -1.69 and -0.137, respectively. Also, the composite Z-score in assay [1] was 0.241 (inactive).

The record behind these values is PubChem BioAssay.
